In PubChem BioAssay (EPA / NIEHS) one finds outcome and AC50 data, which are given here for 1 compound.

The AC50 is the midpoint of the concentration-response curve, whichever way the signal moves.

The nature of test [1]: CCTE_Shafer_MEA_acute_spike_number: CCTE's Neural Acute Assay for Total Number of Spikes, Shafer Lab (AID 2284008). The procedure, abridged:
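Rat primary cortical neurons on 48-well MEA plates, DIV 13 or 15, at 37 C. 40 min baseline then 40 min with compound (0.03-40 uM); spikes detected at 8x rms noise, expressed as percent change from baseline.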

The nature of test [2]: CCTE_Shafer_MEA_acute_firing_rate_mean: CCTE's Neural Acute Assay for Mean Firing Rate, Shafer Lab (AID 2284009).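 Further: analyzed for loss of signal so actives lower firing rate relative to DMSO.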 The procedure, abridged: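 Spontaneous spiking of primary rat cortical networks, DIV 13/15, 37 C. Compound 0.03-40 uM, n ≥3 wells; 40 min baseline vs 40 min treated. Endpoint fitted in loss-of-signal direction against DMSO.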
Test [3] can be described thus: CCTE_Shafer_MEA_acute_burst_number: CCTE's Neural Acute Assay for Single-Electrode Bursts, Shafer Lab (AID 2284013). In a few lines:
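Burst totals were derived with adaptive spike detection (8x rms threshold) on filtered signals from rat cortical cultures; change relative to pre-treatment baseline after 40-min compound exposure (0.03-40 uM) was fitted in the negative direction against DMSO.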

Test [4] can be described thus: CCTE_Shafer_MEA_acute_burst_duration_mean: CCTE's Neural Acute Assay for Mean Burst Duration, Shafer Lab (AID 2284014).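 Further: hits are decreases in mean burst duration relative to DMSO controls.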 In a few lines:
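Acute exposure of mature rat cortical networks (DIV 13 or 15) grown on microelectrode arrays to 0.03-40 uM compound. Mean burst duration compared with the 40-min pre-dose baseline over a 40-min post-dose recording at 37 C.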

Test [5] can be described thus: CCTE_Shafer_MEA_acute_per_burst_spike_number_mean: CCTE's Neural Acute Assay for Average Number of Spikes Per Burst, Shafer Lab (AID 2284015).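 Further: hits are decreases in mean spikes per burst versus baseline.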 In a few lines:
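Percent change in mean spikes per single-electrode burst is compared between a 40 min baseline and a 40 min recording with compound (0.03-40 uM). Cultures were rat cortical neurons on MEA plates at DIV 13 or 15, recorded at 37 C, with DMSO as the negative control.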

Test [6] is described as follows: CCTE_Shafer_MEA_acute_interburst_interval_mean: CCTE's Neural Acute Assay for Mean Interburst Interval, Shafer Lab (AID 2284016).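 Further: percent change of mean interburst interval versus each well's own pre-dose baseline; curves fitted for decrease in interburst interval relative to DMSO.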 In a few lines: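 Percent change in mean single-electrode interburst interval was calculated per well from 40 min recordings before and after compound (0.03-40 uM). Recordings were made at 37 C on rat cortical cultures at DIV 13 or 15, with spikes detected at 8x rms threshold.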

Test [7] can be described thus: CCTE_Shafer_MEA_acute_burst_percentage_mean: CCTE's Neural Acute Assay for Percentage of Spikes in a Burst, Shafer Lab (AID 2284017). In a few lines:
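Well-level mean burst percentage from a 40-min recording after compound (0.03-40 uM) expressed as percent change from a 40-min baseline at 37C. Cultures: primary rat cortical neurons on MEA, dosed on DIV 13 or 15; fitted downward relative to DMSO.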

Test [8] in a line: CCTE_Shafer_MEA_acute_per_network_burst_spike_number_std: CCTE's Neural Acute Assay for Standard Deviation of Number of Spikes in a Network Burst, Shafer Lab (AID 2284020).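 Further: fitted for decrease in spike-number SD versus DMSO so actives lower it.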 The procedure, abridged:
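Acute MEA exposure, rat cortical neurons, 0.03-40 uM. Per-well % change versus own baseline; DMSO as negative control.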

Test [9] in a line: CCTE_Shafer_MEA_acute_per_network_burst_electrodes_number_mean: CCTE's Neural Acute Assay for Mean Number of Electrodes in a Network Burst, Shafer Lab (AID 2284021).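 Further: curves fitted for decreases only so hits reduce electrodes per burst.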 The procedure, abridged: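 Rat primary cortical neurons on 48-well MEAs, DIV 13 or 15, were treated at 0.03-40 uM. Spikes were detected at 8x rms noise and recorded at 37 C. The mean electrodes per network burst in a 40 min exposure recording was expressed as percent change from a 40 min baseline.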

A short description of test [10]: CCTE_Shafer_MEA_acute_network_burst_percentage: CCTE's Neural Acute Assay for Percentage of Network Bursts, Shafer Lab (AID 2284022).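 Further: curves fitted for loss so actives lower network burst percentage.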 In a few lines: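 Rat primary cortical neuron networks on 48-well MEA plates, DIV 13 or 15, treated acutely with compound (0.03-40 uM, at least three wells). Percent of spikes within network bursts compared between 40-min recordings before and during exposure at 37 C, expressed as percent change.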

The nature of test [11]: CCTE_Shafer_MEA_acute_cross_correlation_HWHM: CCTE's Neural Acute Assay for Cross Correlation at Half Width at Half Maximum, Shafer Lab (AID 2284026).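 Further: spontaneous network firing of rat primary cortical neurons on multiwell microelectrode arrays; percent change per well from pre-dose baseline in spike cross-correlogram half width; hits are a decrease in cross-correlogram half width relative to DMSO.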 The procedure, abridged:
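Rat primary cortical neurons on 48-well MEA plates; 40-min baseline and 40-min post-exposure recordings at 37 C on DIV 13 or 15, compounds 0.03-40 uM. Spikes detected at 8x rms noise; percent change in cross-correlogram HWHM per well vs baseline.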

Test [12] is described as follows: CCTE_Shafer_MEA_dev_firing_rate_mean: CCTE's Neural Network Formation Assay for Mean Firing Rate, Shafer Lab (AID 2284031). In a few lines:
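Extracellular spike frequency, AUC over DIV 5–12 recordings, in rat cortical neuron MEA cultures dosed from plating; loss direction vs DMSO.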

Test [13] in a line: CCTE_Shafer_MEA_dev_per_burst_spike_percent: CCTE's Neural Network Formation Assay for Percent of Spikes in a Burst, Shafer Lab (AID 2284032). In a few lines: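 Value is trapezoidal AUC over recordings on days 5, 7, 9 and 12 of the well-mean fraction of spikes falling in single-electrode bursts; rat cortical cultures exposed continuously from plating, treatment renewed DIV 5 and 9, fitted downward against DMSO.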

Test [14] is described as follows: CCTE_Shafer_MEA_dev_active_electrodes_number: CCTE's Neural Network Formation Assay for Number of Active Electrodes, Shafer Lab (AID 2284040; active means hit-call score of the fitted dose curve at least 0.9, where 1 is the maximum). The procedure, abridged:
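Developing rat cortical networks on MEAs, exposed DIV 0–12. Value is the AUC of active-electrode counts (≥5 spikes/min) from days 5, 7, 9, 12, relative to DMSO.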

Test [15] can be described thus: CCTE_Shafer_MEA_dev_burst_rate: CCTE's Neural Network Formation Assay for Burst Rate, Shafer Lab (AID 2284042). The procedure, abridged:
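Exposure ran continuously over 12 days of network development in rat cortical cultures, with compound refreshed during full media changes on DIV 5 and 9. Single-electrode bursts per recording time, well-mean over active electrodes, trapezoidal AUC across days 5–12, fitted downward relative to DMSO.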

The nature of test [16]: CCTE_Shafer_MEA_dev_per_burst_interspike_interval: CCTE's Neural Network Formation Assay for Burst Interspike Interval, Shafer Lab (AID 2284044). In a few lines: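 Primary rat cortical neurons on 48-well MEA plates, exposed from day 0 through day 12, treatment renewed at DIV 5 and 9. Within-burst interspike interval recorded days 5, 7, 9, 12, well-averaged, summarised as AUC; negative fit versus DMSO.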

Test [17] in a line: CCTE_Shafer_MEA_dev_burst_duration_mean: CCTE's Neural Network Formation Assay for Mean Burst Duration, Shafer Lab (AID 2284045). In a few lines: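 Network-formation assay in primary rat cortical neurons; treatment spans twelve days of development. Mean burst duration per well is integrated by trapezoidal AUC and fitted in the loss-of-signal direction against DMSO baseline.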

Test [18] in a line: CCTE_Shafer_MEA_dev_interburst_interval_mean: CCTE's Neural Network Formation Assay for Mean Interburst Interval, Shafer Lab (AID 2284046).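 Further: well-mean interburst interval of bursting electrodes as AUC over four recording days; curve fitted for decrease in interburst interval relative to DMSO.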 In a few lines:
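Primary rat cortical neurons on PEI-coated 48-well MEA plates (laminin added with cells at plating) (16 electrodes/well), exposed from plating day 0 with renewal at DIV 5 and 9. Mean inter-burst interval averaged over bursting electrodes, AUC across days 5, 7, 9, 12; DMSO baseline.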

Test [19] in a line: CCTE_Shafer_MEA_dev_inter_network_spike_interval_mean: CCTE's Neural Network Formation Assay for Mean Inter-network Spike Interval, Shafer Lab (AID 2284047). The procedure, abridged: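 Mean time between consecutive network-spike peaks, recorded extracellularly (adaptive spike detection) on DIV 5, 7, 9 and 12, summarized as trapezoidal AUC. Rat cortical cultures on MEAs dosed continuously days 0–12, re-dosed at feeds; loss-of-signal fit relative to DMSO.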

Test [20] can be described thus: CCTE_Shafer_MEA_dev_network_spike_number: CCTE's Neural Network Formation Assay for Number of Network Spikes, Shafer Lab (AID 2284048).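 Further: synchronized bursts across electrodes counted on days 5 7 9 12 and integrated as AUC.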 The procedure, abridged: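 Extracellular recordings from 16-electrode wells track network formation in rat cortical cultures under continuous treatment from plating. The endpoint is network spike number, expressed as AUC across DIV 5–12 relative to DMSO vehicle.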

A short description of test [21]: CCTE_Shafer_MEA_dev_spike_duration_mean: CCTE's Neural Network Formation Assay for Mean Spike Duration, Shafer Lab (AID 2284051).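 Further: mean network spike duration pooled as area under curve over DIV 5 to 12 recordings.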 The procedure, abridged:
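Spontaneous activity was recorded on days 5, 7, 9 and 12 from rat cortical cultures grown on microelectrode arrays and dosed continuously from day 0, with media and compound renewed after the DIV 5 and 9 recordings. Network-spike duration was collapsed by area under the curve.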

Test [22] is described as follows: CCTE_Shafer_MEA_dev_network_spike_duration_std: CCTE's Neural Network Formation Assay for Standard Deviation of Network Spike Duration, Shafer Lab (AID 2284052).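 Further: hits are decreases in network spike duration SD versus DMSO vehicle.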 The procedure, abridged: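 Network spike duration variability was collapsed across recordings on days 5, 7, 9 and 12 by trapezoidal area-under-curve and fitted downward against DMSO. Cultures were rat cortical neurons on PEI-coated MEA plates, dosed continuously from plating, refed with compound DIV 5/9.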

A short description of test [23]: CCTE_Shafer_MEA_dev_per_network_spike_spike_number_mean: CCTE's Neural Network Formation Assay for Mean Number of Spikes in a Network Spike, Shafer Lab (AID 2284053). In a few lines:
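Mean spike count within each network spike, taken in a 0.05 s window at its peak, was recorded on days 5, 7, 9 and 12 and integrated as trapezoidal area under the curve. Rat cortical cultures on MEA plates received continuous compound from day 0, refreshed at medium changes on DIV 5 and 9.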

Inconclusive results are not listed. Activity calls are given as the source filed them. How the source made its calls, unless noted: active means hit-call score of the fitted dose curve at least 0.9, where 1 is the maximum; inactive means score below 0.9.

Turning to `CP(=O)(O)CCC(N)C(=O)O` (stereo not drawn), the result in test [1], in test [2], in test [3], in test [6], in [7] and in test [8] was inactive. In addition, the call in [9], in test [10], in test [11], in [12], in test [13] and in [14] was inactive. Moreover, the result in test [15], in test [16], in test [17], in test [18], in test [19] and in test [20] was inactive. The compound was classed as inactive in test [21], in test [22] and in [23]. Further, the results for the AC50 in test [4] and in [5] were 35 µM (active) and 50 µM (active), respectively.
